# ATXN2 expr inh – Primary qHTS for Inhibitors of ATXN expression; AID 1745845, 2022; Potency, µM (top dose mostly 57 µM), for the others: top-dose activity change, negative = inhibition, hits mostly inhibitors; HEK-293 ATXN2-luciferase reporter, luminescence, 24 h; 360,000 compounds, 0.72% hits; also: % is scaled to controls: 0 for no effect and ±100 for the full control effect; nearly all actives have a fitted effect of over 55% in size
#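 qHTS (up to 57 uM final) was run with 24 h compound exposure of reporter cells at 37 °C. Each well was multiplexed: SteadyGlo luminescence measured ATXN2-luciferase expression after a fluorogenic Gly-Phe-AFC viability readout (25 uM final).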
# TDP1 cell CPT – qHTS for Inhibitors of human tyrosyl-DNA phosphodiesterase 1 (TDP1): qHTS in cells in presence of CPT | chicken DT40 Tdp1-/-;hTDP1 cells + 20 nM CPT, ATP luminescence, 48 h | Potency, µM (doses to about 46.2 µM), for inactives: at the highest dose activity change, negative = growth inhibition, actives largely listed as inhibitors | 420,000 compounds, 12% hits | AID 686979, 2013; also: % is scaled to controls: 0 for no effect and ±100 for the full control effect; nearly all actives have a fitted effect of over 55% in size
#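 Chicken DT40 Tdp1-/- cells stably complemented with human TDP1 were seeded at 400 cells/well in medium containing 20 nM camptothecin, exposed to pin-transferred compounds, and grown at 37 °C for at least 48 hr. Viability was read as ATP luminescence.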
# ATXN viability – Viability Counterscreen for Primary qHTS for Inhibitors of ATXN expression; AID 651635, 2014; 400,000 compounds, 0.49% hits; S2 cells (HEK-293 line with an ATXN2-luciferase reporter) viability, CellTiter-Fluor protease fluorescence, 24 h; Potency, µM (series often up to 56.7 µM), usual class: cytotoxic; also: nearly all actives have a fitted effect of over 40% in size
# DT40 TDP1 no CPT – qHTS for Inhibitors of human tyrosyl-DNA phosphodiesterase 1 (TDP1): qHTS in cells in absence of CPT; DT40 Tdp1-/- hTDP1 cells, no CPT, ATP luminescence, 48 h; Potency, µM (top dose mostly 46.2 µM), for the others: top-dose activity change, negative = growth inhibition, usual class: inhibitors; 420,000 compounds, 15% hits; also: % is scaled to controls: 0 for no effect and ±100 for the full control effect; nearly all actives have a fitted effect of over 55% in size
#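 Camptothecin absent (DMSO only). Human TDP1-complemented DT40 knockout cells, 400 cells/well, 37 °C for minimum 48 hr; ATP measured via CellTiter-Glo, 30 min dark incubation, luminescence.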
# TGFb inhibitor – qHTS for Inhibitors of TGF-b; 410,000 compounds, 1.2% hits; HepG2 CAGA-GFP TGF-b/SMAD3 reporter, GFP fluorescence, 18 h; TGF-beta stimulated, 500 pg/mL final; AID 588855, 2011; Potency, µM (doses to about 46.1 µM), without a hit: top-dose activity, negative = inhibition, actives largely listed as inhibitors; also: % is scaled to controls: 0 for no effect and ±100 for the full control effect; nearly all actives have a fitted effect of over 65% in size
#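 HEPG2 CAGA-GFP cells (1000/well, DMEM with 1% FBS) were pre-incubated 2 h at 37 degrees C, given compound by pin tool, then stimulated with TGF-beta at 500 pg/mL final for 18 h before per-cell GFP fluorescence imaging.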
# HepG2 viability – qHTS for Inhibitors of TGF-b: Cytotox Counterscreen; HepG2 CAGA-GFP viability, ATP luminescence, 18 h; Potency, µM (top dose mostly 46.1 µM), without a hit: at the highest dose activity change, negative = cytotoxicity, usual class: cytotoxic; 410,000 compounds, 0.76% hits
#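 HepG2 CAGA-GFP cells (1000/well, DMEM with 1% FBS) received compound, then TGF-beta at 500 pg/mL final, and were incubated 18 hours at 37 degrees C. Viability was read by CellTiter-Glo luminescence. Media-only wells were set as complete cell-killing and DMSO as no toxicity.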
# Numbers without * were called inactive; i = inactive; ? = inconclusive; . = not tested or not shown; [ ] = another dose, or the depositor's remark. An excerpt weighted towards active compounds, which were near 17% of everything screened. Calls follow the shape of the dose curve; as a rule, active = well fitted curve in the direction sought with a large enough effect; inconclusive = small, poorly fitted or top-dose-only effect, or another doubt; inactive = no such curve, though single readings can be large; an effect the other way counts as inactive or inconclusive. Potency is read from the fitted curve at half-maximal effect.
SMILES,ATXN2 expr inh,TDP1 cell CPT,ATXN viability,DT40 TDP1 no CPT,TGFb inhibitor,HepG2 viability
CNC(=O)c1sc2ncccc2c1-n1cccc1,13%,-22%,i,?,-1%,7%
O=C(N/N=C/c1ccc(O)cc1O)c1ccc(CN2C(=O)c3cccc4cccc2c34)cc1,?,4.6µM*,?,3.7µM*,?,-38%
C/C(=C\c1ccco1)C1C(C#N)=C(N)Oc2n[nH]c(-c3ccc(C)cc3)c21 (centres undefined),-14%,16µM*,?,?,-19%,-37%
COc1ccc(-c2nc(CN3CCCC(C(=O)NC4CCCC4)C3)c(C)o2)cc1 (centres undefined),-5%,?,i,?,-6%,-24%
Cc1nnc(NC(=O)c2ccc(S(=O)(=O)N3CCc4ccccc4C3)cc2)o1,-21%,?,i,?,-18%,-42%
CCOC(=O)CSc1nc2sc3c(c2c(=O)n1C1CCCCC1)CCN(C)C3,-6%,?,i,29µM*,-13%,-15%
COc1cc(OC)cc(C(=O)N2CCN(c3ccccc3F)CC2)c1,-4%,-9%,?,?,-16%,-30%
CCC(=O)n1nc(-c2ccc(Cl)cc2)nc1N,-5%,-11%,i,2.6µM*,4%,-8%
Cc1ccc(S(=O)(=O)Nc2ccc(C(OC(=O)c3ccccc3[N+](=O)[O-])(C(F)(F)F)C(F)(F)F)cc2)cc1,-3%,?,i,?,10µM*,10µM*
COc1ccc(CCNC(=O)CCCn2nc(C)c3sc4ccccc4c3c2=O)cc1OC,.,?,.,?,?,-17%
CN(C)c1ccc(CNC(=O)C2CCN(S(=O)(=O)c3ccc4c(c3)CCC(=O)N4)CC2)cc1,0%,?,i,-28%,-29%,-15%
Cc1ccc(C2=Nc3ccccc3N=C(c3ccco3)C2)c(O)c1,-13%,-17%,i,-25%,0%,8%
O=C1C(Nc2cccc(O)c2)=C(N2CCCCC2)C(=O)c2ccccc21,-14%,8.2µM*,i,7.3µM*,-25%,-36%
O=C(O)C1CC(O)CN1c1nc(Cl)ccc1[N+](=O)[O-] (centres undefined),4%,2%,i,-8%,0%,0%
CC(=O)Oc1c(Cl)c(N2CCOCC2)c(OC(C)=O)c2ccccc12,66%,21µM*,i,16µM*,0%,-63%
COc1ccc(Nc2cc(C(=O)NCCCN3CCN(C)CC3)c3ccccc3n2)cc1OC,-2%,-15%,i,-18%,17%,-18%
CCOC(=O)c1nc(Nc2ccc(N3CCC(C)CC3)cc2)c2ccccc2n1,?,7.3µM*,?,5.8µM*,-4%,7%
O=S(=O)(NCc1ccccc1)c1ccc2[nH]c3c(c2c1)CCCCC3,-19%,?,i,21µM*,?,-38%
C=CC(c1ccccc1)C(C(=O)c1ccccc1)N(C)C (centres undefined),6%[11.3 µM],?,?,-30%,1%,2%
COCCCNC(=O)CN1C(=O)COc2ccc(S(=O)(=O)N3CCCC3)cc21,15%,2%,i,6%,0%,0%
CC1CCN(C2=C(NS(=O)(=O)c3ccc(Br)cc3)C(=O)c3ccccc3C2=O)CC1,.,?,?,18µM*,?,-43%
COc1ccc(NC(=O)c2cc(-c3sc(NC(=O)c4ccccc4)nc3C)n(-c3ccc(Br)cc3)n2)cc1,.,3%,.,-23%,.,.
O=C(N=C1c2ccccc2CN1c1ccccc1)c1cccc([N+](=O)[O-])c1,20%,-13%,i,12µM*,-2%,-27%
CCCCN1C(=O)C(CC(=O)NCCCN(C)C)CC(C(=O)N(C(C)C)C(C)C)=C1C (centres undefined),10%,-5%,i,8%,.,.
